This is part of a sample that, as a whole, favours compounds with a hit. Of some 83,000 tested, about 20% had one in any assay.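 Negative percent growth values reflect cell death: -40 means 40% of the cells present at the start died, and -100 means all died.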 Unmarked numbers belong to inactive results. Activity calls are given as the source filed them. The calls were made as follows: active = growth percent below 10; inactive = the rest.

Among the data in PubChem BioAssay (NCI) are growth values, retold here.

This experiment relates to RPMI-8226 leukemia. The experiment can be described thus: NCI-60 one-dose screen, 48 h (100 = growth as untreated, 0 = no growth, -100 = all killed). The settings on record: 10 µM unless noted.
For `Cn1cc(C2=C(c3cn(C4CCN(Cc5ccccn5)CC4)c4ccccc34)C(=O)NC2=O)c2ccccc21`, the growth is 107%.
`O=C1OCCC1Br` (centres undefined): the growth was 97.2%.
Next, `CC(CO)NC1CCCCC1` (centres undefined): 112%.
As for `CC[C@H](C)[C@H](NC(=O)C12CC(NC(C)=O)(C1)C2)C(=O)N(C)[C@H](C[C@@H](OC(C)=O)c1nc(C(=O)N[C@@H](Cc2ccccc2)C[C@H](C)C(=O)OC)cs1)C(C)C`, the growth was 6.56% (active).
For `CC[C@H](C)[C@H](NC(=O)NC(C)(C)C)C(=O)N(C)[C@H](C[C@@H](OC(C)=O)c1nc(C(=O)N[C@@H](Cc2ccccc2)C[C@H](C)C(=O)OC)cs1)C(C)C`, the growth is -3.75% (active).
Next, `ClCCN(CCCl)Cc1ccc(Nc2ccnc3cc(Cl)ccc23)cc1`: 0.54% (active); `O=C(N/N=C\c1ccc(N(CCCl)CCCl)cc1)c1cccc([N+](=O)[O-])c1`: 95.6%.
In the case of `O=[N+]([O-])c1c(Br)sc(Br)c1[N+](=O)[O-]` it was 16.7%.
Turning to `CC12CC(=O)C3(SC#N)C(CCC4=CC(=O)CCC43C)C1CCC2=O` (centres undefined), the growth was 77.5%.
For `CCn1c2ccccc2c2cc(C(=O)c3ccc(C)c4ccccc34)ccc21`, the growth is 12.2%.
As for `COc1ccc([As]=[As]c2ccc(OC)c(NCS(=O)(=O)O)c2)cc1NCS(=O)(=O)O` (centres undefined), the growth is -13% (active).
In the case of `NC1CC2CCCCC2CC1(O)c1ccccc1` (centres undefined) it was 93.6%; in that of `N/C(=N/N=C/c1ccncc1)N[N+](=O)[O-]`, 106%; in that of `O=C1CCC2(O)[C@@H]3Cc4ccc(O)c5c4[C@]2(CCN3Cc2ccoc2)C1O5` (some centres undefined), 101%.
